According to PubChem BioAssay (NCATS):
Results filed as inconclusive are left out. Activity calls are given as the source filed them. Calls come from the whole dose curve; as a rule, active = well fitted curve in the direction sought with a large enough effect; inconclusive = small, poorly fitted or top-dose-only effect, or another doubt; inactive = no such curve, though single readings can be large; an effect the other way counts as inactive or inconclusive.

Legend:
WaGa = assay: qHTS assay to identify novel small-molecules to repurpose for Merkel cell carcinoma treatment (AID 1296009); conditions: MCC and control cell lines, CellTiter-Glo viability, 72 h; series mostly up to 46 µM; note: nearly all actives have a fitted effect of over 60% in size
How it was run: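 Cells were treated for 72 hr at 37 degree celsius with compounds in 8- or 11-point dose response. Viability was read by CellTiter-Glo luminescence, normalized to no-cell (cytotoxicity) and DMSO controls.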

C33A = assay: Primary qHTS to identify gynecologic anti-cancer compounds using libraries of approved drugs and bioactive compounds (AID 1345084); conditions: Gynecologic cancer cell panel viability, ATPlite luminescence, 48 h; series mostly up to 57.5 µM; note: nearly all actives have a fitted effect of over 55% in size
How it was run: (§1)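 Cell viability after 48 h drug treatment, ATPlite luminescence readout; five doses.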

CAOV3 = assay: as above; conditions: Gynecologic cancer cell panel viability, ATPlite luminescence, 48 h; series mostly up to 57.5 µM
How it was run: as §1

CASKI = assay: as above; conditions: Gynecologic cancer cell panel viability, ATPlite luminescence, 48 h; series mostly up to 57.5 µM
How it was run: as §1

Es-2 = assay: as above; conditions: Gynecologic cancer cell panel viability, ATPlite luminescence, 48 h; series mostly up to 57.5 µM
How it was run: as §1

HeLa = assay: as above; conditions: Gynecologic cancer cell panel viability, ATPlite luminescence, 48 h; series mostly up to 57.5 µM
How it was run: as §1

Hek293T = assay: as above; conditions: Gynecologic cancer cell panel viability, ATPlite luminescence, 48 h, control line for the selectivity index; series mostly up to 57.5 µM
How it was run: as §1

JEG-3 = assay: as above; conditions: Gynecologic cancer cell panel viability, ATPlite luminescence, 48 h; series mostly up to 57.5 µM
How it was run: as §1

OV90 = assay: as above; conditions: Gynecologic cancer cell panel viability, ATPlite luminescence, 48 h; series mostly up to 57.5 µM
How it was run: as §1

PA-1 = assay: as above; conditions: Gynecologic cancer cell panel viability, ATPlite luminescence, 48 h; series mostly up to 57.5 µM
How it was run: as §1
% is set by controls: 0 for no effect and ±100 for the full control effect.

NC(=O)CC[C@@H](N)C(=O)O
inactive: outcome (WaGa) | outcome (C33A) | outcome (CAOV3) | outcome (CASKI) | outcome (Es-2) | outcome (HeLa) | outcome (Hek293T) | outcome (JEG-3) | Potency (OV90) | outcome (PA-1)

CC1(C)[C@@H](OC(=O)CCC(=O)O)CC[C@]2(C)[C@H]3C(=O)C=C4[C@@H]5C[C@@](C)(C(=O)O)CC[C@]5(C)CC[C@@]4(C)[C@]3(C)CC[C@@H]12
inactive: outcome (WaGa) | outcome (C33A) | outcome (CAOV3) | outcome (CASKI) | outcome (Es-2) | outcome (HeLa) | outcome (Hek293T) | outcome (JEG-3) | Potency (OV90) | outcome (PA-1)

Cc1ccc(C(C)C)c(O)c1
inactive: outcome (WaGa) | outcome (C33A) | outcome (CAOV3) | outcome (CASKI) | outcome (Es-2) | outcome (HeLa) | outcome (Hek293T) | outcome (JEG-3) | Potency (OV90) | outcome (PA-1)

Nc1ncnc2c1ncn2[C@@H]1O[C@H](COP(=O)(O)O)[C@@H](O)[C@H]1O
inactive: outcome (WaGa) | outcome (C33A) | outcome (CAOV3) | outcome (CASKI) | outcome (Es-2) | outcome (HeLa) | outcome (Hek293T) | outcome (JEG-3) | Potency (OV90) | outcome (PA-1)

OCCN1C[C@H](O)[C@@H](O)[C@H](O)[C@H]1CO
inactive: outcome (WaGa) | outcome (C33A) | outcome (CAOV3) | outcome (CASKI) | outcome (Es-2) | outcome (HeLa) | outcome (Hek293T) | outcome (JEG-3) | Potency (OV90) | outcome (PA-1)

C[C@@H]1CCC[C@H](C)N1
inactive: outcome (WaGa) | outcome (C33A) | outcome (CAOV3) | outcome (CASKI) | outcome (Es-2) | outcome (HeLa) | outcome (Hek293T) | outcome (JEG-3) | Potency (OV90) | outcome (PA-1)

NS(=O)(=O)c1ccc(C(=O)O)cc1
inactive: outcome (WaGa) | outcome (C33A) | outcome (CAOV3) | outcome (CASKI) | outcome (Es-2) | outcome (HeLa) | outcome (Hek293T) | outcome (JEG-3) | Potency (OV90) | outcome (PA-1)

C[C@@H]1O[C@@H](OC[C@H]2O[C@@H](Oc3c(-c4ccc(O)c(O)c4)oc4cc(O)cc(O)c4c3=O)[C@H](O)[C@@H](O)[C@@H]2O)[C@H](O)[C@H](O)[C@H]1O
inactive: outcome (WaGa) | outcome (C33A) | outcome (CAOV3) | outcome (CASKI) | outcome (Es-2) | outcome (HeLa) | outcome (Hek293T) | outcome (JEG-3) | Potency (OV90) | outcome (PA-1)

COc1ccc(O)cc1
inactive: outcome (WaGa) | outcome (C33A) | outcome (CAOV3) | outcome (CASKI) | outcome (Es-2) | outcome (HeLa) | outcome (Hek293T) | outcome (JEG-3) | Potency (OV90) | outcome (PA-1)

CC1CCN(CCCC(=O)c2ccc(F)cc2)CC1
inactive: outcome (WaGa) | outcome (C33A) | outcome (CAOV3) | outcome (CASKI) | outcome (Es-2) | outcome (HeLa) | outcome (Hek293T) | outcome (JEG-3) | Potency (OV90) | outcome (PA-1)

CCCCC1(COC(=O)CCC(=O)O)C(=O)N(c2ccccc2)N(c2ccccc2)C1=O
inactive: outcome (WaGa) | outcome (C33A) | outcome (CAOV3) | outcome (CASKI) | outcome (Es-2) | outcome (HeLa) | outcome (Hek293T) | outcome (JEG-3) | Potency (OV90) | outcome (PA-1)

Cc1cc(NC(=O)C2=C(O)c3ccccc3S(=O)(=O)N2C)no1
inactive: outcome (WaGa) | outcome (C33A) | outcome (CAOV3) | outcome (CASKI) | outcome (Es-2) | outcome (HeLa) | outcome (Hek293T) | outcome (JEG-3) | Potency (OV90) | outcome (PA-1)

CC(=O)Nc1ccccc1
inactive: outcome (WaGa) | outcome (C33A) | outcome (CAOV3) | outcome (CASKI) | outcome (Es-2) | outcome (HeLa) | outcome (Hek293T) | outcome (JEG-3) | Potency (OV90) | outcome (PA-1)

Cc1c(NC(=O)c2cccnc2)c(=O)n(-c2ccccc2)n1C
inactive: outcome (WaGa) | outcome (C33A) | outcome (CAOV3) | outcome (CASKI) | outcome (Es-2) | outcome (HeLa) | outcome (Hek293T) | outcome (JEG-3) | Potency (OV90) | outcome (PA-1)

NC(=O)NS(=O)(=O)c1ccc(N)cc1
inactive: outcome (WaGa) | outcome (C33A) | outcome (CAOV3) | outcome (CASKI) | outcome (Es-2) | outcome (HeLa) | outcome (Hek293T) | outcome (JEG-3) | Potency (OV90) | outcome (PA-1)

CN[C@@H]1[C@@H](O)[C@@H](O[C@@H]2[C@H](O)[C@H](O[C@H]3OC(CN)=CC[C@H]3N)[C@@H](N)C[C@H]2N)OCC1(C)O (stereo not given in full)
inactive: outcome (WaGa) | outcome (C33A) | outcome (CAOV3) | outcome (CASKI) | outcome (Es-2) | outcome (HeLa) | outcome (Hek293T) | outcome (JEG-3) | Potency (OV90) | outcome (PA-1)

CN1C[C@@H]2C[C@H]1CN2c1cc2c(cc1F)c(=O)c(C(=O)O)cn2C1CC1
inactive: outcome (WaGa) | outcome (C33A) | outcome (CAOV3) | outcome (CASKI) | outcome (Es-2) | outcome (HeLa) | outcome (Hek293T) | outcome (JEG-3) | Potency (OV90) | outcome (PA-1)

CCCCCCCCCCOc1cc2c(=O)c(C(=O)OCC)c[nH]c2cc1OCC
inactive: activity change, negative = cytotoxicity (WaGa) -1.72% [at 4.84 µM] | activity change, negative = cytotoxicity (C33A) 1.85% [at 6.55 µM] | activity change, negative = cytotoxicity (CAOV3) 22.4% [at 6.55 µM] | activity change, negative = cytotoxicity (CASKI) 19.5% [at 6.55 µM] | activity change, negative = cytotoxicity (Es-2) -0.35% [at 6.55 µM] | activity change, negative = cytotoxicity (HeLa) -1.47% [at 6.55 µM] | activity change, negative = cytotoxicity (Hek293T) 4.2% [at 6.55 µM] | activity change, negative = cytotoxicity (JEG-3) 6.94% [at 6.55 µM] | activity change, negative = cytotoxicity (OV90) -2.35% [at 6.55 µM] | activity change, negative = cytotoxicity (PA-1) -2.19% [at 6.55 µM]

N[C@@H](Cc1ccc(O)cc1)C(=O)O
inactive: activity change, negative = cytotoxicity (WaGa) -2.96% [at 9.22 µM] | activity change, negative = cytotoxicity (C33A) 3.53% [at 11.6 µM] | activity change, negative = cytotoxicity (CAOV3) -13.2% [at 11.6 µM] | activity change, negative = cytotoxicity (CASKI) 0.958% [at 11.6 µM] | activity change, negative = cytotoxicity (Es-2) -4.06% [at 11.6 µM] | activity change, negative = cytotoxicity (HeLa) 11.2% [at 11.6 µM] | activity change, negative = cytotoxicity (Hek293T) 11.5% [at 11.6 µM] | activity change, negative = cytotoxicity (JEG-3) 4.09% [at 11.6 µM] | activity change, negative = cytotoxicity (OV90) 9.24% [at 11.6 µM] | activity change, negative = cytotoxicity (PA-1) 1.05% [at 11.6 µM]

CO[C@@]1(NC(=O)C(C(=O)O)c2ccc(O)cc2)C(=O)N2C(C(=O)O)=C(CSc3nnnn3C)CO[C@@H]21 (stereo not given in full)
inactive: outcome (WaGa) | outcome (C33A) | outcome (CAOV3) | outcome (CASKI) | outcome (Es-2) | outcome (HeLa) | outcome (Hek293T) | outcome (JEG-3) | Potency (OV90) | outcome (PA-1)

C[C@H]1COc2c(C3(N)CC3)c(F)cc3c(=O)c(C(=O)O)cn1c23
inactive: outcome (WaGa) | outcome (C33A) | outcome (CAOV3) | outcome (CASKI) | outcome (Es-2) | outcome (HeLa) | outcome (Hek293T) | outcome (JEG-3) | Potency (OV90) | outcome (PA-1)

CC(C)C[C@@H](N)C(=O)O
inactive: outcome (WaGa) | outcome (C33A) | outcome (CAOV3) | outcome (CASKI) | outcome (Es-2) | outcome (HeLa) | outcome (Hek293T) | outcome (JEG-3) | Potency (OV90) | outcome (PA-1)

C[N+]1(C)CCCC(OC(=O)C(O)(c2ccccc2)c2ccccc2)C1 (stereo not given)
inactive: outcome (WaGa) | outcome (C33A) | outcome (CAOV3) | outcome (CASKI) | outcome (Es-2) | outcome (HeLa) | outcome (Hek293T) | outcome (JEG-3) | Potency (OV90) | outcome (PA-1)
